Measurements: publication PMC4336329 (PLoS ONE, 2015)
In all, about 310,000 compounds went through this assay and about 14,000 (4.5%) showed an effect of 50% or more. Effects have a minus sign here. What follows is part of a selection rich in strong results, with near analogues and random picks from the rest.

molecular target: human ether-à-go-go-related gene (hERG) potassium channel (human, UniProt Q12809); assay: primary screen, population patch clamp on CHO cells stably expressing hERG; higher = less effect of the substance
Sequence (Q12809 whole entry, looked up): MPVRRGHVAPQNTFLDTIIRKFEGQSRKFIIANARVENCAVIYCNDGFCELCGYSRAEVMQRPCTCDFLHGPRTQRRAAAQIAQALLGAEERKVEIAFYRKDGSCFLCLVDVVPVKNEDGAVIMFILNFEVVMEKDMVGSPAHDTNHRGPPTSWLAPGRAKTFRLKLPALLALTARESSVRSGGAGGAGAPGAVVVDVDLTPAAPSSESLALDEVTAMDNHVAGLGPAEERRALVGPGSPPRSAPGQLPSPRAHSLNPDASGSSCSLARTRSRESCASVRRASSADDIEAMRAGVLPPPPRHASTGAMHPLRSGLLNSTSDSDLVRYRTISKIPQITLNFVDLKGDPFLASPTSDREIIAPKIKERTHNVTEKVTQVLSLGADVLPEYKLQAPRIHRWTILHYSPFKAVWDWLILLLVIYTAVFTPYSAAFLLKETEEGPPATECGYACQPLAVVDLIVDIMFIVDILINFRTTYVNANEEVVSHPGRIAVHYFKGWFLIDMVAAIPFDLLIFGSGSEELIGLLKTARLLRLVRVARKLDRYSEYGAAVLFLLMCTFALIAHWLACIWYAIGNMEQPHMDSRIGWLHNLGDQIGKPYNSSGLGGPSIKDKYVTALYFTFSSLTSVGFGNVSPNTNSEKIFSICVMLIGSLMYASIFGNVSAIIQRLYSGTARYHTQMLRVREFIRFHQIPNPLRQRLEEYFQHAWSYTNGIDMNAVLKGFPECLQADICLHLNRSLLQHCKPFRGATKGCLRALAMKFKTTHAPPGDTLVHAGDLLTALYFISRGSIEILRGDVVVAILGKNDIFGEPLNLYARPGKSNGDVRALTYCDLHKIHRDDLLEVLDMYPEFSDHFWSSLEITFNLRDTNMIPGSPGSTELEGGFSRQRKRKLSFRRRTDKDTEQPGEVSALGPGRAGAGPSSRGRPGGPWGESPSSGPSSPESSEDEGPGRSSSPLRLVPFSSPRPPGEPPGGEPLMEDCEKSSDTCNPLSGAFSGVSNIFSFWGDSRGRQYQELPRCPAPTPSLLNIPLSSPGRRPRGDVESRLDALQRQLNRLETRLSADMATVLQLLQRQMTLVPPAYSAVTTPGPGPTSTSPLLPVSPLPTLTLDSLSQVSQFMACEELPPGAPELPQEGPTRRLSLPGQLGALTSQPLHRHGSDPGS
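Note: peak tail current of the secondary pulse compared with the same well before compound.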

Row | Compound | hERG current change (%, negative = inhibition) at 10uM [%]
1 | COc1ccc(-c2nn(-c3ccccc3)cc2C(=O)NCC2CCCO2)cc1 (stereo not shown) | -0.557
2 | Cl.Fc1ccc(Nc2nc(N3CCOCC3)c3ccccc3n2)cc1 | -2.91
3 | CC(C)Nc1nnc(SCC(=O)/C=C2\N(C)c3ccccc3C2(C)C)s1 | -65.1
4 | COc1cccc(Nc2nc(N)nc(CCl)n2)c1 | 0.476
5 | CC(C)N(C)C(=O)CCc1nnc(CCc2c[nH]c3ccccc23)o1 | 6.75
6 | CC(C)CCNC(=O)[C@H](CSCc1ccccc1)N1Cc2ccccc2C1=O | -61
7 | CCN(CC)CCNC(=O)c1cc(-c2ccco2)nc2ccccc12.Cl | -65.5
8 | CCC(=O)N1COC[C@@H]1Cc1ccccc1 | 25.4
9 | COc1ccc(Cl)cc1NC(=O)CN1CCN(S(=O)(=O)N2CCCCC2)CC1 | -9.48
10 | COc1ccccc1NC(=O)CSc1nc2ccccc2c(=O)n1CCNC(C)=O | -62.2
11 | CC1CCCC(NC(=O)CSc2ccc(F)cc2)C1C (stereo not shown) | 18.7
12 | Cc1ccccc1OC(=O)Cn1c(C(F)(F)F)nc2ccccc21 | 3.95
13 | CCCCn1c(SCC(=O)Nc2ccc3c(c2)CCC3)nc2ccccc2c1=O | -33.6
14 | CCOC(=O)C1CCCN(Cc2cc(=O)oc3cc(C)ccc23)C1 (stereo not shown) | -13.6
15 | COc1ccc(N2CCN(CC(=O)Nc3ccccc3C(=O)NCc3ccccc3)CC2)cc1 | -55.9
16 | O=C1CC(C(=O)N2CCc3ccccc32)CN1c1ccccc1 (stereo not shown) | -6.98
17 | C=CCOc1ccc(Br)cc1CNC(C)(C)C.Cl | -14.7
18 | COc1cccc(CNC(=O)CCC2CCCN(c3cc(C)nc(N(C)C)n3)C2)c1 (stereo not shown) | -62.4
19 | O=C(COc1ccc(Br)cc1)N1CCN(Cc2c[nH]c3ccccc23)CC1.O=C(O)C(=O)O | -57.9
20 | CCOc1cccc(/C=N/N2C(=O)CSC2=S)c1O | 24.2
21 | CCC(C)C(NC(=O)C1CCC(C)CC1)C(=O)Nc1ccc(OC)cc1OC (stereo not shown) | -4.26
22 | Cc1ccc2nc(N3C(=O)C(O)=C(C(=O)c4ccc(C)o4)C3c3ccco3)sc2c1 (stereo not shown) | 12.8
23 | COC1CCCN(C(=O)c2ccc(OC3CCN(S(=O)(=O)N(C)C)CC3)cc2)C1 (stereo not shown) | 8.14
24 | Cc1nn(C(C)C(=O)NC2CCC(C)CC2)c(=O)c2nn(-c3ccccc3)c(C)c12 (stereo not shown) | -28.3
25 | Cc1cc(Br)ccc1OCCOCCN1CCCC1.O=C(O)C(=O)O | -60.7
26 | NC(=O)C(c1ccccc1)c1ccc(C(=O)c2ccccc2)cc1 (stereo not shown) | 3.08
27 | Cn1cc(CN2CCCC(C(=O)Nc3cccc(-n4cccn4)c3)C2)cn1 (stereo not shown) | -5.79

Row | Compound | hERG current change (%, negative = inhibition) at 10uM [%]
28 | COc1cccc(OCC(O)CN2CCOCC2)c1.Cl (stereo not shown) | 18.7
29 | Cc1cc(Cl)cc(C)c1OCCNCc1ccccc1.O=C(O)C(=O)O | -3.66
30 | COc1ccc(C(=O)Nc2nc3ccccc3s2)cc1 | 11.6
31 | COC(=O)c1[nH]c2cc(OC)ccc2c1NC(=O)CCN1CCSCC1 | 7.01
32 | O=C(CN1C(=O)NC(Cc2ccccc2)C1=O)Nc1ccccc1 (stereo not shown) | 6.7
33 | Cc1ccccc1-c1nc(CN2CCC(C(=O)NCc3cccs3)CC2)c(C)o1 | -70.5
34 | N#Cc1ccc(C23CC4(C2)[C@H](CN(P(=O)(c2ccccc2)c2ccccc2)[C@@H]4c2ccccc2)C3c2ccc(Cl)nc2)cc1 (stereo partly shown) | -8
35 | Cc1ccc(NC(=O)CCNC(=O)c2ccc([N+](=O)[O-])cc2)cc1C | -0.694
36 | Cc1ccc(C(=O)NC(C)c2ccc(-n3ccnc3)cc2)o1 (stereo not shown) | -37.4
37 | CCN(CC)c1ncc(C#N)c(N)n1 | 8.37
38 | CCCCNCC1C(Oc2ccc(Cl)cc2)C(=O)N1c1ccccc1C.Cl (stereo not shown) | -65.9
39 | Cn1cc(CN2CCC(C(=O)Nc3cccc(-c4cscn4)c3)CC2)cn1 | 5.33
40 | C=CCCCCc1nc2ccccc2c(=O)n1N | 6.28
41 | Cc1ccc(Cn2c(Sc3ncccn3)nc3c2c(=O)[nH]c(=O)n3C)cc1 | -5.24
42 | COc1ccccc1-c1cc(C(=O)Nc2cc(C)nn2-c2ccccc2)no1 | 17
43 | COC(=O)C1=C(c2ccc(F)cc2OCc2ccccc2)C[C@@H]2CC[C@H]1N2C(=O)NCc1ccc(OC)c(OC)c1 | -2.13
44 | COC(=O)C1CCN(C(=O)c2sc3nc(-c4ccc(F)cc4)cn3c2C)CC1 | -59.5
45 | CC(=O)c1ccc(N2CCN(c3ccc(S(=O)(=O)NCCCN(C)C)cc3[N+](=O)[O-])CC2)cc1 | -18.1
46 | CN(C)CCCN(C(=O)c1ccc(Br)s1)c1nc2cc3c(cc2s1)OCCO3.Cl | -33.9
47 | COc1ccc(C2c3c(ccc4ccccc34)Oc3ncn4nc(-c5ccco5)nc4c32)cc1 (stereo not shown) | -12.4
48 | O=C(NC1CCCCC1)N1CCN(C(=O)c2ccco2)CC1 | -6.24
49 | Cc1ccc2sc(N(CCCN(C)C)C(=O)c3ccc(S(=O)(=O)N(C)C4CCCCC4)cc3)nc2c1C.Cl | -8.13
50 | CCc1cccc(CC)c1-n1c(-c2cccnc2)n[nH]c1=S | 18.1
51 | Cc1ccccc1NC(=O)c1[nH]cnc1C(=O)NN | 9.21
52 | Cc1[nH]c2ccccc2c1C(=O)C(=O)NC1CC(=O)N(c2ccc(F)cc2)C1 (stereo not shown) | -51.9
53 | O=C(CN1CCN(S(=O)(=O)N2CCCCC2)CC1)Nc1ccc(Cl)c(Cl)c1 | -28.2
54 | O=C(CCNC(=O)c1ccccc1Cl)Nc1cc(S(=O)(=O)N2CCOCC2)ccc1N1CCCC1 | -8.58

Row | Compound | hERG current change (%, negative = inhibition) at 10uM [%]
55 | COc1ccc(/C=N\N2CCN(Cc3ccccc3Cl)CC2)cc1.Cl | -62.4
56 | COc1ccc(Cn2c(-c3ccc(OC)cc3)nc3ccccc32)cc1 | -36.9
57 | COc1cc(OC)cc(C(=O)NCC(=O)N2CCCCC2)c1 | 9.25
58 | Cc1ccc(C)c(-n2c(SCC(=O)NCC3CCCO3)nnc2-c2ccoc2C)c1 (stereo not shown) | 6.82
59 | CCOC(=O)C1CCCC(NS(=O)(=O)c2ccc(NC(C)=O)cc2)C1 (stereo not shown) | -2.41
60 | COc1ccccc1CN1CCCC(N2CCN(c3ccc(F)cc3)CC2)C1 (stereo not shown) | -56.2
61 | O=C(NCc1ccc2c(c1)OCO2)C1CC(=O)N(C2CCCCCC2)C1 (stereo not shown) | -11.3
62 | CCN(CC(=O)NC1CC1)S(=O)(=O)c1ccccc1 | 10
63 | CCOC(=O)N1CCC(N2C(=O)c3ccc(C(=O)Nc4ccc(OC)c(OC)c4)cc3C2=O)CC1 | 23.2
64 | CC(=O)Nc1ccc(NC(=O)C23CC4CC(C2)CC(n2cnc(Br)n2)(C4)C3)cc1 | -63.4
65 | OCCC1CN(Cc2cccc3nccnc23)CCN1Cc1ccc(F)cc1 (stereo not shown) | -30.8
66 | CN1CCN(C(=S)NC(=O)c2ccccc2Br)CC1 | 11.2
67 | O=C(Nc1ccc(Cl)c(Cl)c1)N1CCCCCC1 | 2.82
68 | Cc1ccc(CC(=O)N2CCN(c3cccc(C(F)(F)F)c3)CC2)cc1 | -9.64
69 | O=S1(=O)CCC(N=Nc2c(O)n(Cc3ccccc3)c3ccccc23)C1 (stereo not shown) | -25.1
70 | Br.CCOc1ccc(C2=CS/C(=C(\C#N)c3nnc4n3CCCCC4)N2CC)cc1 | -47.3
71 | COc1ccccc1-c1c(C)nn2c(-c3ccccc3)cc(C)nc12 | 3.05
72 | CCOc1ccccc1C(=O)NC(C(=O)NCc1ccc(F)cc1)C(C)C (stereo not shown) | -14.7
73 | Cc1sc2nc(CSc3ccccc3)nc(N3CCC(C(N)=O)CC3)c2c1C | -8.46
74 | CCOC(=O)C1CCN(C(=O)c2sc3nc(-c4ccccc4)cn3c2C)CC1 | -41
75 | Cc1cc(C)n(-c2ncc(-c3ccccc3)nn2)n1 | -36.4
76 | COC(=O)c1cc(-c2ccc(OC)c(OC)c2)c2c(=O)[nH]c(=O)n(C)c2n1 | 21.3
77 | COc1ccc(-c2cn(-c3ccccc3)c(=S)[nH]2)cc1OC | 16.1
78 | c1ccc(CSCc2cn3ccsc3n2)cc1 | -4.45
79 | CC(C(=O)Nc1ccc(C#N)cc1)N(C)CC(=O)Nc1cccc(F)c1 (stereo not shown) | -64.7
